Screening results from PubChem BioAssay.
Only some compounds are listed: those with a hit (about 2.9% of all), similar ones and a draw of the others.
KKLEB tox = CF airway cell cytotoxicity counter-screen. activity change (cytotoxicity), % at 5 µM. KKLEB CF airway cells viability, ATPlite luminescence, overnight; hits give low values; cells stimulated with P. aeruginosa culture filtrate. AID 602141. actives 0.36% (n = 360,000);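 active = corrected activity change at or below -50% at 5 µM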
Shn3 inh set2 = Schnurri-3 reporter inhibition in Clone20 osteoblasts; actives 0.52% (n = 360,000); Clone20 osteoblast Shn3 3'UTR firefly luciferase, 24 h; inhibition, % at 12.5 µM;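 active = mean inhibition of at least 75% with every replicate also reaching 75%; inconclusive = mean inhibition at least 75% but some replicate below; inactive = mean inhibition below 75%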
CF NFkB block = blocks PAF-induced NF-kB reporter in cystic fibrosis cells | KKLEB NF-kB-GFP reporter, GFP fluorescence overnight | inhibition, % at 5 µM | actives 0.86% (n = 360,000) | AID 588850;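 active = at least 50% inhibition at 5 µM, scaled per plate between neutral and stimulator controls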;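 also: PAF is a Pseudomonas aeruginosa culture filtrate used as stimulus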
MITF TRPM1 inh = inhibitors of MITF-driven TRPM1 promoter in melanoma cells | SK-MEL-5 TRPM1 promoter luciferase, 24 h | inhibition, % at 12.5 µM | actives 0.83% (n = 330,000) | AID 488899;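 active = mean inhibition across replicates of 60% or more, whatever share of single replicates reaches that level; inconclusive = some that reach 60%, reason not given; inactive = mean inhibition across replicates below 60%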
Peg3 prom inh-1 = Peg3 promoter activity inhibition | HeLa PEG-Prom luciferase reporter, luminescence, overnight | inhibition, % at 20 µM | actives 1.7% (n = 360,000) | AID 588405;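 active = inhibition of at least 50% at 20 µM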
EBV LMP1 NFkB = inhibitors of Epstein-Barr LMP1-induced NF-kappaB reporter; LMP1-induced NF-kappaB luciferase reporter cells, luminescence; inhibition, % at 12.5 µM; actives 0.69% (n = 350,000); in the data active = inhibition above about 41%; inconclusive = no clear call, values can overlap the other calls
Peg3 prom inh-2 = Peg3 promoter inhibition confirmation; actives 84% (n = 1,300); shares compounds with Peg3 prom inh-1; HeLa PEG-Prom luciferase reporter, luminescence, overnight; inhibition, % at 20 µM;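 active = at 20 µM dose, 40% or more inhibition averaged across four replicates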
Each line names hits and unclear results; the compound was inactive in the other large screens (follow-up assays come after a bar, where shown); ! = a repeat was not active.

CN(C)S(=O)(=O)Oc1ccsc1C(=O)Nc1ccc(Cl)c(Cl)c1	none
Cc1cc2c(cc1C)N(C(=O)CCl)CC(=O)N2	none (no result: MITF TRPM1 inh)
Cn1nnnc1Sc1ncnc2scc(-c3ccccc3C(F)(F)F)c12	none
CCCSc1ccc2nc(-c3ccccc3)cn2c1	KKLEB tox -70, MITF TRPM1 inh 79, Peg3 prom inh-1 77, EBV LMP1 NFkB 68 | Peg3 prom inh-2 69
Cc1cc(NC(=O)/C=C/c2cccc(Cl)c2)n(-c2nc3ccccc3[nH]2)n1	KKLEB tox -56, CF NFkB block 54
O=S(=O)(NC1CC(NS(=O)(=O)OCC(Cl)(Cl)Cl)C2CCCCC12)OCC(Cl)(Cl)Cl (centres undefined)	Peg3 prom inh-1 56.5 | Peg3 prom inh-2 93.2
Clc1ccc(CN2CCc3c([nH]c4ccccc34)C2)cc1Cl	Peg3 prom inh-1 81.4 | Peg3 prom inh-2 inactive
COc1ccc(NC(=O)c2cc3ccccc3oc2=O)c(OC)c1	none
CN(C)CCNc1ncnc2c1sc1nc(-c3ccccc3)c3c(c12)CCCC3	Peg3 prom inh-1 111
Cc1ccc(S(=O)(=O)CCSC(=N)N)cc1	Peg3 prom inh-1 54.7 | Peg3 prom inh-2 47.4
COc1cccc(-c2cc(N3CCN(C(=O)c4ccoc4)CC3)n3nc(-c4cccc(Cl)c4)cc3n2)c1	none (no result: MITF TRPM1 inh)
C/C(=N\NC(=O)c1nnn(-c2nonc2N)c1CN(C)c1ccccc1)c1ccccc1O	Peg3 prom inh-1 51 | Peg3 prom inh-2 71
N#Cc1c(NC(=O)c2ccccc2)sc2c1CCCCC2	none
COc1ccc(S(=O)(=O)N(C)C[C@@H]2OCc3cn(nn3)CCCC(=O)N([C@H](C)CO)C[C@H]2C)cc1	none (no result: MITF TRPM1 inh, EBV LMP1 NFkB)
COc1ccc(N=C2S/C(=C\c3ccc(OCC(=O)O)cc3)C(=O)N2CCc2c[nH]c3ccccc23)cc1	none
Cn1c(=O)c(C(=O)CCl)c(N)n(Cc2ccccc2)c1=O	Peg3 prom inh-1 68.8 | Peg3 prom inh-2 51.4
O=C(O)c1cccc(COc2ccccc2Cl)c1	Shn3 inh set2 88.7, MITF TRPM1 inh 91.9, Peg3 prom inh-1 92.1, EBV LMP1 NFkB 74.4 | Peg3 prom inh-2 82.2
CC(=O)c1cccc(NC2c3ccccc3C(=O)N2Cc2ccco2)c1 (centres undefined)	none
O=C(CCN1C(=O)/C(=C/c2cccs2)SC1=S)N1CCCCC1	Peg3 prom inh-1 112 | Peg3 prom inh-2 92
O=C(O)c1ccc(N/N=C/c2cn(Cc3ccc(F)cc3)c3ccccc23)cc1	none
COc1ccc(C(O)c2ncc(-c3ccccc3)[nH]2)cc1F (centres undefined)	none (no result: MITF TRPM1 inh, EBV LMP1 NFkB)
COc1ccc(CCNC(=O)c2cc3c(=O)n4cccc(C)c4nc3n(CCCN3CCOCC3)c2=N)cc1	MITF TRPM1 inh 73, Peg3 prom inh-1 57
Cc1cc(NC(=O)c2ccccc2F)n(-c2nc3ccccc3[nH]2)n1	none
Cc1ccc(Oc2ccc(NC(=O)Cn3ccsc3=N)cc2)cc1	Peg3 prom inh-1 53 | Peg3 prom inh-2 inactive
CNc1cccc(-c2cccc(C(=O)N3CCOCC3)c2)n1	none (no result: MITF TRPM1 inh, EBV LMP1 NFkB)
CCOC(=O)Cc1csc(NC(=S)NC(=O)c2ccc(Cl)cc2)n1	Peg3 prom inh-1 51.4 | Peg3 prom inh-2 70.0
COC(=O)c1ccc2nc(Nc3nc4ccc(F)cc4s3)sc2c1	MITF TRPM1 inh 83.6, Peg3 prom inh-1 79.4 | Peg3 prom inh-2 89.8
CC(C)n1cc(C#N)c(N)n1	none
Cc1ccc(CNc2nc3cc(-c4ccccc4)sc3c(=O)n2C)c(C)c1	none (no result: MITF TRPM1 inh, EBV LMP1 NFkB)
CC(NNC(=S)N1CCN(c2ccccn2)CC1)c1nccc2ccccc12 (centres undefined)	Shn3 inh set2 92.8, MITF TRPM1 inh 85.9, Peg3 prom inh-1 91.7, EBV LMP1 NFkB 71.9 | Peg3 prom inh-2 87.5
Cn1nccc1-c1ccc(C(=O)NCc2ccc(Cl)cc2)c2occc12	none (no result: MITF TRPM1 inh, EBV LMP1 NFkB)
O=C(CCCN1C(=O)/C(=C/c2ccccc2Cl)SC1=S)NNC(=O)c1ccc(Cl)cc1Cl	Peg3 prom inh-1 66 | Peg3 prom inh-2 43
CCn1nccc1NC(=O)c1csc([C@@H]2O[C@H](CO)[C@H](O)[C@H](O)[C@H]2O)n1	none (no result: MITF TRPM1 inh, EBV LMP1 NFkB)
Cc1cccc(S(=O)(=O)NC(=O)C2(C)CCN2C(=O)Cc2ccc(Cl)cc2Cl)c1 (centres undefined)	none (no result: MITF TRPM1 inh, EBV LMP1 NFkB)
Cc1ccc(NC(=O)Nc2ccnc(-c3cccnc3)n2)cc1	Peg3 prom inh-1 88 | Peg3 prom inh-2 67
CN(C)CCCN(C(=O)c1ccc(C(=O)c2ccccc2)cc1)c1nc2cc3c(cc2s1)OCO3	Peg3 prom inh-1 85.9 | Peg3 prom inh-2 90.2
CC(C)=C[C@H]1C[C@H](C)[C@H]2CC[C@H](C)c3c(O)c(O[C@H]4OC[C@H](O)[C@@H](O)[C@@H]4O)c(C)c1c32	none (no result: MITF TRPM1 inh, EBV LMP1 NFkB)
CC(=O)Nc1ccc(NC(=O)c2nc(S(=O)(=O)Cc3ccccc3)ncc2Cl)cc1	KKLEB tox -77.0, Shn3 inh set2 94.9, CF NFkB block 96.4, MITF TRPM1 inh 87.5, Peg3 prom inh-1 101.6 | Peg3 prom inh-2 95.5
O=C(N/N=C/c1cc(Br)cc(Cl)c1O)c1ccc2c(c1)OCO2	Peg3 prom inh-1 55
O=C(Cc1csc(Nc2nc(=S)[nH]c3ccccc23)n1)NCc1ccccc1Cl	Peg3 prom inh-1 50.9 | Peg3 prom inh-2 44.4
COc1cccc(-c2cccc(-c3nc(C(=O)Nc4ccc(-c5ccccc5)cc4)cc4c3[C@H](CCO)N(S(=O)C(C)(C)C)C4)c2)c1 (some centres undefined)	Peg3 prom inh-1 78.0 (no result: MITF TRPM1 inh, EBV LMP1 NFkB) | Peg3 prom inh-2 inactive
C[C@H](NS(=O)(=O)OCC(Cl)(Cl)Cl)C1CC1c1ccccc1 (some centres undefined)	none
C(=Cc1cnc2ccccc2n1)c1ccc2c(c1)OCO2	KKLEB tox -65, Shn3 inh set2 86, Peg3 prom inh-1 69, EBV LMP1 NFkB 80 (no result: MITF TRPM1 inh) | Peg3 prom inh-2 85
N#CC(C(O)c1ccccc1)N1CCOCC1 (centres undefined)	none (no result: MITF TRPM1 inh)
CSc1ccc2c(c1)C(N1CCN(C)CC1)Cc1ccccc1S2 (centres undefined)	Peg3 prom inh-1 82!, EBV LMP1 NFkB 89! | Peg3 prom inh-2 84
